This is an account of results in PubChem BioAssay (NCATS).

Calls of active or inactive are those of the source. The call rests on the fitted dose curve; in most records, active means well fitted curve in the direction sought with a large enough effect; inconclusive means small, poorly fitted or top-dose-only effect, or another doubt; inactive means no such curve, though single readings can be large or run the other way.

The experiment can be described thus: Cellular Toxicity (caspase-3) MRC-5 (AID 659). The following applies: MRC-5 cells, luminescence, normalized: DMSO 0%, 10 µM staurosporine 100%; series mostly up to 91.7 µM. The text has this: NIH Chemical Genomics Center [NCGC]
NIH Molecular Libraries Screening Centers Network [MLSCN]
National Institutes of Environmental Health Sciences [NIEHS]
National Toxicology Program [NTP]
We have developed a 1536-well cell-based assay for quantitative high throughput screening (qHTS) against a number of cell lines to determine in vitro caspase 3/7 activity of small molecules. This particular assay uses the MRC-5 cell line which is derived from human normal lung fibroblasts.
NCGC Assay Protocol Summary:
The Caspase-Glo 3/7 assay (Promega) is a homogeneous method to measure caspase-3 and caspase-7 activities in cultured cells. The quantitation of caspase 3/7 activity is based on the cleavage of a peptide-aminoluciferin substrate. After caspase cleaves the substrate the free aminoluciferin is liberated and serves as the substrate of luciferase, which generates the light. The luminescent signal is proportional to amount of caspase 3/7 activity present.
Using the Caspase-Glo 3/7 assay, the amount of caspase 3/7 activity was measured in the MRC-5 line with complete culture medium following compound treatment for 16 hours. The assay was performed in opaque white 1536-well plates. In the screen, tamoxifen and staurosporine were used as positive controls. Library compounds were measured for their ability to cause the activation of caspase 3/7 in the cell line, as reflected by an increase in luminescence signal, in a concentration-dependent manner. Data were normalized to the controls for basal activity (DMSO only) and 100% stimulation (10 uM staurosporine). AC50 values were determined from concentration-response data modeled with the standard Hill equation.
qHTS protocol for caspase 3/7 assay in MRC-5 cells
[Step] [Parameter] [Value] [Description]
1. Reagent; 5 uL; 1500 MRC-5 cells/well
2. Time; 5 hr; 37 °C incubation
4. Controls; 23 nL; Tamoxifen 0.23 uM to 100 uM & staurosporine 1.4 pM to 100 uM
5. Time; 16 hr; 37 °C incubation
6. Reagent; 5 uL; Caspase-Glo 3/7 reagent
7. Time; 1 hr; Room Temperature
8. Detection; Luminescence; Viewlux plate reader
Keywords: caspase 3/7, apoptosis, MRC-5 cell line, luminescence, NTPHTS, NTPHTS_NCGC, NIEHS, EPA, DSSTox, MLSMR, MLSCN, NIH Roadmap, qHTS, NCGC
With `C[C@]12CCC(=O)C=C1CC[C@@H]1[C@@H]2CC[C@]2(C)C(=O)CC[C@@H]12`, the result was inactive.
With `COC(=O)C(c1ccccc1)C1CCCCN1` (centres undefined), the result was inactive.
With `CC(C)NC(C)C`, the result was inactive.
For `C[C@]12CCC(=O)C=C1CC[C@@H]1[C@@H]2CC[C@@]2(C)[C@H]1CC[C@]2(C)O` the value was “inactive”; for `NCCc1ccc(O)cc1`, “inactive”; for `O=C(O)CCCc1ccc(N(CCCl)CCCl)cc1`, “inactive”.
Take `O=P1(N(CCCl)CCCl)NCCCO1` (centres undefined): the outcome was inactive.
As for `CCOC(=O)CC(SP(=S)(OC)OC)C(=O)OCC` (centres undefined), the result was inactive.
In the case of `COP(=S)(OC)Oc1ccc(SC)c(C)c1`, the outcome was inactive.
Turning to `Nc1ccccc1`, the result was inactive.
In the case of `Clc1ccc(C(c2ccc(Cl)cc2)C(Cl)(Cl)Cl)cc1`, the call was inactive.
For `COc1cc(OC)c(OC)cc1C=O` the value was “inactive”.
In the case of `CN1C[C@H](C(=O)N[C@]2(C)O[C@@]3(O)[C@@H]4CCCN4C(=O)[C@H](Cc4ccccc4)N3C2=O)C=C2c3cccc4[nH]cc(c34)C[C@H]21`, the call was inactive.
For `Nc1ccccc1C(=O)O`, the result was inactive.
In the case of `Oc1ccc(Cl)cc1`, the outcome was inactive.
In the case of `CCCC(C)(COC(N)=O)COC(N)=O`, the molecule was classed as inactive.
Regarding `CC(C)c1cccc(C(C)C)c1O`, the call was inactive.
As for `CCC(C)(C)c1ccc(O)cc1`, the entry is “inactive”; as for `C[C@]1(O)CC[C@H]2[C@@H]3CCC4=CC(=O)CC[C@]4(C)[C@@]3(F)[C@@H](O)C[C@@]21C`, “inactive”.
